Measured values: PubChem BioAssay (NCI)
This is part of a sample that, as a whole, favours compounds with a hit. Of some 83,000 tested, about 20% had one in any assay.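 48-hour exposure, single concentration, 96-well plates; percent growth endpoint where 0 means no net growth. Active: below 10.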 Activity calls are given as the source filed them.

Test system: HL-60(TB) leukemia
Assay: NCI-60 one-dose screen, 48 h (100 = growth as untreated, 0 = no growth, -100 = all killed)
Conditions: 10 µM unless noted

Structure (SMILES)	growth
Cc1cc2nc3c([nH]c2cc1C)c1ccc(=O)cc1n3CCN(C)C	16.8% (inactive)
O=c1[nH]c2ccc(Cl)cc2cc1CSc1ccc(Nc2nccc(-c3ccc4ccccc4c3)n2)cc1	91.4% (inactive)
CCN1CCN(Cc2ccc(C(=O)Nc3cccc(-c4cn(-c5ccc6oc(=O)ccc6c5)nn4)c3)cc2C(F)(F)F)CC1	27.7% (inactive)
COc1ccc(-c2cc(C(=O)N=Nc3c(O)[nH]c4ccc(Cl)cc34)c3ccccc3n2)cc1	96% (inactive)
CC1=C(C(=O)OC(C)C)C(c2ccc(O)cc2)NC(=S)N1 (centres undefined)	88.1% (inactive)
O=C(/C=C/c1cccc(OCc2ccc(F)cc2)c1)c1nc2ccccc2[nH]1	8% (active)
Nc1cc2ccccc2c(=O)n1NC(=O)c1ccc(Br)cc1	99.4% (inactive)
CCCCCCCCc1ccc(C(=O)Nc2ccc(C)cc2C(=O)O)cc1C	102% (inactive)
Cn1cc(-c2cc3nc(-c4c[nH]c5ccc(Br)cc45)cc(N)n3n2)c2ccccc21	-45.3% (active)
COc1cccc(/C=C2\N=C(C)N(CCc3ccc(S(N)(=O)=O)cc3)C2=O)c1	89.4% (inactive)
Cc1ccc2c(c1)nc(-c1ccccc1)n2CC(=O)N=Nc1c(O)[nH]c2ccc(Cl)cc12	46.2% (inactive)
O=C1Nc2cc(-c3ccc(NS(=O)(=O)c4ccc(F)c(Cl)c4)cc3)ccc2/C1=C/c1ccc[nH]1	46.9% (inactive)
CCCCNC(=S)Nc1ccc(OCc2nc3ccccc3[nH]2)cc1	31.7% (inactive)
CN(C)CCNC(=O)OCCCCOc1cc(O)c2c(=O)cc(-c3ccccc3)oc2c1	-61.6% (active)
O=C1Nc2ccccc2/C1=C\c1ccc(OCC(=O)c2ccc(Br)cc2)cc1	40.4% (inactive)
O=[N+]([O-])c1ccc(/C=C/c2nc3ccccc3n3c(=S)[nH]nc23)cc1	79.1% (inactive)
CS(=O)(=O)Nc1cc(-c2ccc3ncnc(Nc4ccc(OCc5cccnc5)c(Cl)c4)c3c2)cnc1Cl	-59.5% (active)
COc1cccc(-c2nc(Nc3ccc(S(N)(=O)=O)cc3)c3ccccc3n2)c1	35% (inactive)
CONC[C@]1(C)C=C2C(=O)[C@](C)(O)C3(CC3)C(C)=C2[C@H]1O	-29.3% (active)
CC(=O)OC[C@@]1(C)C2CC[C@]3(C)C(CC=C4C5CC(C)(C)CC[C@]5(C(=O)Nc5ccccc5)CC[C@]43C)[C@@]2(C)C[C@@H](OC(C)=O)[C@@H]1OC(C)=O (some centres undefined)	22.6% (inactive)

Structure (SMILES)	growth
COc1ccc(-c2cc(C(=O)N=Nc3c(O)[nH]c4ccc(Cl)cc34)c3ccccc3n2)cc1OC	109% (inactive)
Clc1ccc(-c2nc3c4c(-c5ccccc5)c(-c5ccccc5)n(Cc5ccccc5)c4ncn3n2)cc1	-27.7% (active)
COc1cc(NC(=O)CSc2nnc(-c3ccc4nc(-c5ccc(Cl)cc5)[nH]c4c3)o2)cc(OC)c1OC	56.6% (inactive)
C#CCOc1ccc(/C=N/Nc2nc(-c3ccc(Cl)cc3)cs2)cc1OC	20.1% (inactive)
COc1ccc([C@H]2C(C(=O)c3ccc(Cl)cc3)C3(N[C@@H]2c2ccccc2)C(=O)Nc2ccccc23)cc1 (some centres undefined)	29.2% (inactive)
Cc1cn(-c2cc(NC(=O)c3ccc(C)c(-n4cc(-c5cnc6cccnn56)nn4)c3)cc(C(F)(F)F)c2)cn1	24.9% (inactive)
CCCCSc1nc(Nc2ccc(/C(C)=N/NC(N)=S)cc2)c(C#N)c(-c2ccc(F)cc2)n1	90.7% (inactive)
CN(C)c1nc(NCCNS(=O)(=O)c2ccc(C3=Nc4c(N)nc(N)nc4NC(c4ccc(C(F)(F)F)cc4)C3)cc2)nc(Nc2ccc(F)cc2)n1 (centres undefined)	-13.7% (active)
O=C1N/C(=N\c2nccs2)S/C1=C\c1ccc([N+](=O)[O-])cc1	5.47% (active)
COc1cc(C2CC(c3ccc(Cl)cc3)=Nc3c(N)nc(N)nc3N2)ccc1Oc1nc(Nc2ccc(F)cc2)nc(N(C)C)n1 (centres undefined)	16.3% (inactive)
CCOC(=O)C1=C(N)N(c2ccc(C)cc2)C2=C(C(=O)CC(C)(C)C2)C1c1ccccc1Br (centres undefined)	-11.2% (active)
COc1ccc(C(=O)Nc2sc3c(c2C#N)CCC(=O)C3)cc1C(F)(F)F	-12% (active)
Cc1ccc([C@H]2C(C(=O)c3ccc(Cl)cc3)C3(N[C@@H]2c2ccccc2)C(=O)Nc2ccc(Br)cc23)cc1 (some centres undefined)	35.1% (inactive)
COc1cc(C2CC(c3ccccc3)=Nc3c(N)nc(N)nc3N2)ccc1Oc1nc(Nc2ccc(F)cc2)nc(N(C)C)n1 (centres undefined)	26.1% (inactive)
COc1ccccc1Nc1nnc(-c2c[nH]c3ccccc23)o1	2.38% (active)
COc1ccc2ncc(C#Cc3cncc(C(=O)Nc4ccc(CN5CCN(C)CC5)c(C(F)(F)F)c4)c3)n2n1	-60.2% (active)
COc1cc2c(c(OC)c1OC)C(=O)CC(c1cccc(NC(=O)c3cccc(NC(=O)[C@H](C)NC(=O)OC(C)(C)C)c3)c1)O2 (some centres undefined)	71.2% (inactive)
COc1ccc(C(=O)/C=C/c2ccc(Oc3nc(Nc4ccc(F)cc4)nc(N(C)C)n3)c(OC)c2)cc1	48.1% (inactive)
O=C(c1cc2cc(OCCCN3CCC3)ccc2[nH]1)N1C[C@@H](CCl)c2c1cc(OCc1ccccc1)c1ccccc21	-33.7% (active)
